# Laboratory results published in PubChem BioAssay AID434989 (The Scripps Research Institute Molecular Screening Center, 2010).
# Hit rate of the full screen: of about 330,000 compounds, about 1,400 (0.42%) were called active.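 The calls were made as follows: active = inhibition above its plate's threshold, mean inhibition of all tested compounds on the plate plus 3 SD (cut at about 37% in these data); inactive = the rest.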 Only a selection was taken, and actives are over-represented in it overall.
# Target: Orexin/Hypocretin receptor type 1 (Homo sapiens) (UniProt O43613)
# Sequence (O43613 whole entry, looked up): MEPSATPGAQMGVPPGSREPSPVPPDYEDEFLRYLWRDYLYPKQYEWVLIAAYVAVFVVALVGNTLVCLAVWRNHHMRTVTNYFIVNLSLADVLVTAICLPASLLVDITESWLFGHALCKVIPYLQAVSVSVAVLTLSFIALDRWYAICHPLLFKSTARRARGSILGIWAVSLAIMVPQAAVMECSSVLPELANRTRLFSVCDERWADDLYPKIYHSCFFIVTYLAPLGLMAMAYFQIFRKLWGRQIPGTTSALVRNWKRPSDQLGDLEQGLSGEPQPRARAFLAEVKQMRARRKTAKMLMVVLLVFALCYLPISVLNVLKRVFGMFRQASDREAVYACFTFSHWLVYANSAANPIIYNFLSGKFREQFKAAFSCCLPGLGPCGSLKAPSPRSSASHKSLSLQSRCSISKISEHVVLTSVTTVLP
# Experiment: OX1R (HCRTR1) antagonists, primary screen, fluorescence, CHO/OX1R cells, Fluo-8 calcium, orexin A (AID 434989);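 also: 0% = orexin A challenge wells and 100% = SB-334867-A antagonist wells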
# Details: Fluo-8 calcium fluorescence, at 5 µM, hits give high values
row,Compound,inhibition
1,COc1cccc(OCc2cc(C(=O)N3CCN(C(=O)c4ccco4)CC3)no2)c1,-6.35% (inactive)
2,CCCc1nc2c(c(=O)c3ccccc3n2C)c(=O)n1-c1cc(C)cc(C)c1,-30.9% (inactive)
3,CCOc1ccc(N2CC(C(=O)NCCN3C(=O)S/C(=C\c4cccnc4)C3=O)CC2=O)cc1 (stereo unspecified),-17.9% (inactive)
4,CC[C@]1(C(=O)OC)[C@H]2C(=O)N(Cc3ccccc3)C(=O)[C@H]2[C@H]2CN=C(SCc3ccc(C#N)cc3)N21,-5.92% (inactive)
5,CCOC(=O)C1=CN(Cc2ccc(Br)cc2)S(=O)(=O)N(C)C1C (stereo unspecified),-12.4% (inactive)
6,O=C(NC(Nc1nc2ccc([N+](=O)[O-])cc2s1)(C(F)(F)F)C(F)(F)F)c1ccccc1,59.4% (active)
7,O=C(C[C@@H]1C/C=C\CCC(=O)OC[C@@H]2CCCN2C1=O)NCCO,-14.7% (inactive)
8,CC(C)N(C(=O)[C@H]1C[C@H](CC(=O)NC(C)(C)C)C(=O)N2CCc3c([nH]c4ccc(Cl)cc34)[C@]12C)C(C)C,-33.8% (inactive)
9,CN(c1ccccc1)S(=O)(=O)c1cccc(NC(=O)Cc2ccc(Cl)cc2)c1,42.1% (active)
10,Cc1cccn2c(=O)c(/C=C3\SC(=S)N(CC(C)C)C3=O)c(NCCCOC(C)C)nc12,-8.49% (inactive)
11,O=C(CN1C(=O)NC2(CCCC2)C1=O)Nc1cc(C(F)(F)F)ccc1N1CCOCC1,-28.3% (inactive)
12,CC1O[C@H](OC2C(COC3OC(CO)C(O)[C@H](O)C3O)OC(OC3CC[C@]4(C)C(CC[C@@]5(C)[C@@H]4C=C[C@]46OC[C@@]7(CCC(C)(C)C[C@H]74)C(O)C[C@@]56C)C3(C)C)C(O)C2O)C(O)C(O)C1O (stereo partly specified),-2.45% (inactive)
13,Cc1noc(C)c1NC(=O)Nc1cccc2c1O[C@H](CN(C)S(=O)(=O)c1c(C)noc1C)[C@@H](C)CN([C@H](C)CO)C2=O,-19.7% (inactive)
14,CC(C)(C)OC(=O)C[C@@H]1C/C=C\C[C@@H](CC(=O)NCCO)C(=O)N[C@H](Cc2c[nH]c3ccccc23)COC1=O,-10.6% (inactive)
15,Cc1ccc(S(=O)(=O)NC[C@H]2O[C@@H](n3cnc4c(N)ncnc43)[C@H](O)[C@@H]2O)s1,-0.44% (inactive)
16,O=C(/C=C(O)/C=C/c1ccc(O)cc1)/C=C/c1ccc(O)cc1,88% (active)
17,Oc1ccc2ccccc2c1N=Nc1nccs1,61% (active)
18,C=CC[C@@H](CC(=O)NCCO)C(=O)N[C@H](C)COC(=O)[C@@H](CC=C)CC(=O)OC(C)(C)C,1.19% (inactive)
19,Cc1ccc(N2C(=O)N3[C@@H]4c5ccccc5OC[C@@H]4[C@@H](c4ccccc4)[C@@]3(C)C2=O)cc1,-30.9% (inactive)
20,CC(=O)c1ccc(NC(=S)NC(=O)CC(C)C)cc1,3.22% (inactive)
21,CC(NC(=O)COC(=O)CCC(=O)c1ccc(Cl)cc1)c1ccccc1 (stereo unspecified),-2.79% (inactive)

row,Compound,inhibition
1,Cc1ccc(S(=O)(=O)N(C)c2ccc(OCC(=O)OCc3ccc(C#N)cc3)cc2)cc1,0.88% (inactive)
2,FC(F)(F)C1CCCN(c2nsc3ccccc23)C1 (stereo unspecified),46.1% (active)
3,Cc1ccc(O)c(NC(=S)NC(=O)COc2ccc(Br)cc2)c1,78.4% (active)
4,COC(=O)Cn1cc(/C=C/[N+](=O)[O-])c2ccccc21,-4.68% (inactive)
5,Cc1cc2nc3c(=O)n(Cc4ccccc4)c(=O)[nH]c3nc2cc1N,54.6% (active)
6,O=C(COC(=O)CN1C(=O)C2CCCCC2C1=O)Nc1ccc(F)c(F)c1F (stereo unspecified),-8.95% (inactive)
7,Cc1ccccc1S(=O)(=O)N1[C@@H](c2cccc(Cl)c2)C(C(=O)O)=CC[C@H]1c1ccc(Cl)cc1,52.1% (active)
8,CN(c1ccccc1)c1ccc(/C=c2\s/c(=C(/C#N)C(=O)C(C)(C)C)n(Cc3ccco3)c2=O)cc1,42% (active)
9,N#CC(=C1CCCC1)c1nc(-c2ccc(Cl)cc2)cs1,-23.8% (inactive)
10,O=C1C=CN2CCCC2CC1 (stereo unspecified),-11.6% (inactive)
11,O=C(Cc1ccc(Cl)cc1)NC(=S)Nc1ccccc1O,61.6% (active)
12,CCNC(=O)CSc1nc(-c2ccccc2)cs1,4.28% (inactive)
13,CC(C)(C)NS(=O)(=O)NC(=O)C1=C(N2CCCC2)COC1=O,-2.12% (inactive)
14,COc1ccc(NC(=O)C2CCCN(S(=O)(=O)c3cccc4cccnc34)C2)cc1OC (stereo unspecified),-27.1% (inactive)
15,CCCCNS(=O)(=O)CCNCc1ccccc1OC,-14.5% (inactive)
16,CC(=O)C[C@H](O)CC(=O)[C@@H]1OC(=O)[C@@H](C)C/C=C\Cc2ccccc21,-24.4% (inactive)
17,C=CC[C@H](CC(=O)OC(C)(C)C)C(=O)OC[C@H]1CCCN1C(=O)[C@H](CC=C)CC(=O)N(CCO)Cc1ccccc1,-15.6% (inactive)
18,O=C(/C=C/c1ccc(Cl)c([N+](=O)[O-])c1)c1ccc(O)cc1,-19.1% (inactive)
19,O=C(Cc1ccc(Cl)c(Cl)c1)Nc1ccc(SC(F)F)cc1,-12.3% (inactive)
20,O=C(NC(=S)Nc1ccc(Br)cc1F)C1CCCCC1,0.61% (inactive)
21,Cc1ccc([C@@H]2CC=C(C(=O)O)[C@H](c3cccc(Cl)c3)N2S(=O)(=O)c2ccc(C)cc2)cc1,10.8% (inactive)

row,Compound,inhibition
1,O=C(N[C@H]1C/C=C\C(c2cccc(F)c2)N(Cc2ccccc2)C(=O)C1)OCC1c2ccccc2-c2ccccc21 (stereo partly specified),4.42% (inactive)
2,CCC(C(=O)OCC(=O)Nc1ccc(C(=O)Nc2ccc(OC)cc2)cc1)c1ccccc1 (stereo unspecified),-0.08% (inactive)
3,C/C=C/c1ccc(OCC(=O)NNC(=O)CN(C)S(=O)(=O)c2ccc(C)cc2)c(OC)c1,-47.6% (inactive)
4,CN(C)S(=O)(=O)c1cccc(NC(=O)Cc2ccsc2)c1,-7.6% (inactive)
5,CC(C)(C)OC(=O)C[C@@H]1C/C=C\C[C@@H](CC(=O)N(CCO)Cc2ccccc2)C(=O)N[C@H](Cc2ccccc2)COC1=O,-33.6% (inactive)
6,COc1ccc(Nc2oc(-c3ccccc3Cl)nc2C#N)cc1,-16.2% (inactive)
7,Cc1ccc(S(=O)(=O)N2[C@@H](c3cccc4ccccc34)C(C(=O)O)=C[C@H]2C(C)(C)C)cc1,-3.21% (inactive)
8,CN1C(=O)c2cccc3c(N)ccc(c23)C1=O,41.1% (active)
9,O=C(CCCOc1ccccc1)NNC(=O)c1ccc(Cl)cc1,-15.2% (inactive)
10,Cc1ccc(C(=O)OCc2nc(N)nc(Nc3ccccc3C)n2)cc1,-15.1% (inactive)
11,O=C(COC(=O)/C=C/c1cccc(Cl)c1)NCc1cccs1,-21.7% (inactive)
12,O=C(COC(=O)COc1ccccc1F)Nc1cccc(S(=O)(=O)N2CCCCC2)c1,-27.3% (inactive)
13,CCCCNC(=O)C(C)N(CCN(C)C)C(=O)CCCN1C(=O)NC(c2ccc(Cl)cc2)C(C(=O)OCc2ccccc2)=C1C (stereo unspecified),-28.8% (inactive)
14,CCCCn1c(N)c(N(CCOC)C(=O)c2cccc(OCc3ccccc3)c2)c(=O)[nH]c1=O,-25.9% (inactive)
15,COc1cccc(CC(=O)OCC(=O)NCc2ccc3c(c2)OCO3)c1,-9.44% (inactive)
16,CC(=O)N(O)CCCCCNC(=O)CCC(=O)N(O)CCCCCNC(=O)CCC(=O)N(O)CCCCCNC(=O)CCC(=O)O,-5.54% (inactive)
17,CCOC(=O)N1CCN(C(=O)CSc2nc(=O)n3cccc(C)c3n2)CC1,-4.53% (inactive)
18,CNS(=O)(=O)c1ccc(N2CCCC2=O)c([N+](=O)[O-])c1,-6.08% (inactive)
19,N#Cc1nc(-c2cccc3ccccc23)oc1N,56% (active)
20,O=C(c1cc(COc2ccc(F)c(F)c2)on1)N1CCOCC1,-5.38% (inactive)
21,O=C(NCC(=O)N1CCCC(C(F)(F)F)C1)c1ccccc1F (stereo unspecified),0.97% (inactive)

row,Compound,inhibition
1,Fc1ccccc1-c1cc2cc3c(cc2cn1)OCO3,38.1% (inactive)
2,O=c1c2ccccc2nc2n1C(CSc1ccc(F)cc1)CN2 (stereo unspecified),-5.98% (inactive)
3,COc1cc(NC(=O)COC(=O)c2ccc([N+](=O)[O-])s2)cc(OC)c1OC,-20.3% (inactive)
4,CC(C)(C)OC(=O)C[C@@H]1C/C=C\C[C@@H](CC(=O)N[C@H](CO)Cc2ccccc2)C(=O)NCCOC1=O,2.53% (inactive)
5,C[C@H](CO)N1C[C@H](C)[C@@H](CN(C)S(=O)(=O)c2ccc(F)cc2)Oc2c(NC(=O)Nc3ccccc3)cccc2C1=O,-5.33% (inactive)
6,CCCC(=O)NC(Nc1ccccc1OC)C(Cl)(Cl)Cl (stereo unspecified),-0.68% (inactive)
7,Cc1ccccc1OCC(=O)Nc1ccc(N2CCN(C(=O)C(C)C)CC2)c(Cl)c1,47.2% (active)
8,CCOC(=O)C1=C(C)N(C[C@@H]2CC[C@@H](Cc3ccc(-c4ccccc4)cc3)O2)C(=O)NC1c1ccc([N+](=O)[O-])cc1 (stereo partly specified),-13% (inactive)
9,CCc1ccccc1OCC(=O)Nc1ccc(C)c(S(=O)(=O)N2CCCCCC2)c1,71.1% (active)
10,O=C(Nc1ccc(NC(=O)c2ccco2)c(Cl)c1)c1cccc([N+](=O)[O-])c1,-19.9% (inactive)
11,OCCN(Cc1ccccc1)Cc1ccc(Cl)cc1,9.29% (inactive)
12,CCN(CC)S(=O)(=O)c1ccc(N(C)Cc2ccc(C(F)(F)F)cc2)nc1,29.3% (inactive)
13,COc1ccc2nc3n(c(=O)c2c1)-c1ccc(Cl)cc1C(=O)NC3Cc1ccccc1 (stereo unspecified),-24.8% (inactive)
14,C=CC[C@H](CC(=O)NCCO)C(=O)N[C@@H](COC(=O)[C@@H](CC=C)Cc1ccc(F)cc1)Cc1c[nH]c2ccccc12,-17.6% (inactive)
15,O=C(COC(=O)/C=C/c1ccc(Br)o1)Nc1cccc(S(=O)(=O)N2CCOCC2)c1,-6.48% (inactive)
16,COc1ccc(N2C(=O)c3cccc4cccc(c34)C2=O)nn1,-17.9% (inactive)
17,COc1cc(/C=C/C(=O)Nc2ccc(OC)c(S(=O)(=O)N3CCOCC3)c2)ccc1OCC#N,9.74% (inactive)
18,CN[C@H](C(=O)NC[C@H]1O[C@@H](n2cnc3c(N)ncnc32)[C@H](O)[C@@H]1O)[C@@H](C)OCc1ccccc1,-13.1% (inactive)
